# Over roughly 39,000 sequences, “fluorescence intensity (a.u.)” has its median near 4,300; the highest 2% begin near 39,000. The entries come from a sample that favours the highest values as a whole.
# Target: T1, OsSMF1 (Oryza sativa, UniProt Q6ZLB0 1-436)
# T1 sequence: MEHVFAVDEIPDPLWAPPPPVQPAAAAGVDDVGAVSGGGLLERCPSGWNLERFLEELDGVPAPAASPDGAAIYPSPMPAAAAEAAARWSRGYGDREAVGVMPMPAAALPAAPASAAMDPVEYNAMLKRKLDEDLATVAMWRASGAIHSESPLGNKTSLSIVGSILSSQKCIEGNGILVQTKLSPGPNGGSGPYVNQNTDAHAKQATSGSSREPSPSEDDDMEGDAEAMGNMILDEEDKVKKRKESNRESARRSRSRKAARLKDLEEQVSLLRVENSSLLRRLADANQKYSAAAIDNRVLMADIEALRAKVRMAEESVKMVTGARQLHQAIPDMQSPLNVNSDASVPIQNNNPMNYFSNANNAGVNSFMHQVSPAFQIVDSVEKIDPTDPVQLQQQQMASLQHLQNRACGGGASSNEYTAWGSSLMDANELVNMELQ
# Experiment: protein-binding microarray (RPBM); PBS, 2% BSA, 51.3 ng/ul salmon testes DNA, 50 uM zinc acetate, 200 nM TF, 25 C, 1 h; high values mean tight binding
# Conditions: protein: recombinant; tags: N-terminal polyhistidine and DsRed monomer fusion (pET32a); chain copies: 2; label: CyDye5-dUTP incorporated in the synthesized complementary strand; 3' TTTTT single-stranded linker to array surface; dsDNA, one strand shown
# Outline: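 Per-feature fluorescence intensity (arbitrary units), read on an Axon 4000B scanner, is the binding signal. Transcription factors carrying an N-terminal polyhistidine tag and DsRed fusion were expressed in E. coli BL21-CodonPlus and purified on Ni–NTA. A custom Agilent array, made double-stranded by primer extension with Cy5-dUTP and blocked with 2% BSA, was incubated with 200 nM protein in PBS, 2% BSA, salmon testes DNA and 50 µM zinc acetate at 25 °C for 1 h and then washed.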
row,Sequence,binding signal
1,GGAGAGGGAGCGGGAGAGGGAGGATTGGAGGATGTGGGGACGGAGTCACCTAGTGCAG,15400 fluorescence intensity (a.u.)
2,ACAGACTTGTTTAAGTTACAAGACGATACTATAAGAATTTCGGAGTCACCTAGTGCAG,41100 fluorescence intensity (a.u.)
3,ATATACAGTACACGTTCTTGCCCTCATTGCCACATAGTACCGGAGTCACCTAGTGCAG,4020 fluorescence intensity (a.u.)
4,ATAATTTGGTGTTACAGTAAACATTTGCTAATAATGGATTCGGAGTCACCTAGTGCAG,49500 fluorescence intensity (a.u.)
5,AGGTTCGCAGTTCCACGCATCCCACCATCACCACACCACGCGGAGTCACCTAGTGCAG,5160 fluorescence intensity (a.u.)
6,ATAATCTTCAGAGATCTCCTTGCCTGAAGTGTCTTATGTTCGGAGTCACCTAGTGCAG,42500 fluorescence intensity (a.u.)
7,GAGAGAGAGAGGAGATAATAAAATACTCGATATTGAATTGCGGAGTCACCTAGTGCAG,42500 fluorescence intensity (a.u.)
8,CATAATTAGCGGTTGATTACTGTAGCATCACTGTAACAAACGGAGTCACCTAGTGCAG,3730 fluorescence intensity (a.u.)
9,ATTCTTTTACCGCGTTGATGAATCGGATTCGTTCCGGTTTCGGAGTCACCTAGTGCAG,3360 fluorescence intensity (a.u.)
10,GTGGAATATTTCTGATCATGGTTTGGGAATAAACGTTCTGCGGAGTCACCTAGTGCAG,3310 fluorescence intensity (a.u.)
11,TCGAAAACTTTTCAGCCACGTGATGTTGGCAATCGCTGTTCGGAGTCACCTAGTGCAG,7190 fluorescence intensity (a.u.)
12,AGAGGTACGTAAAATGACACATGTGCCTCTTCATACGCTCCGGAGTCACCTAGTGCAG,3150 fluorescence intensity (a.u.)
13,CACGCAGTAGGGATCGAGGATGTCGTACGCGTACCTCTTCCGGAGTCACCTAGTGCAG,26100 fluorescence intensity (a.u.)
14,AGCACTACTCCAACGCAGCAACCAACACGTACCTCCACATCGGAGTCACCTAGTGCAG,6420 fluorescence intensity (a.u.)
15,GAGCTCCACCTCCTCGCGTGCCCACGCCATCCATGGCTTCCGGAGTCACCTAGTGCAG,4500 fluorescence intensity (a.u.)
16,TAAAATAGTTTTAAAACTTTAAGTTGAAAGTAAATACTTTCGGAGTCACCTAGTGCAG,27900 fluorescence intensity (a.u.)
17,GTAGACGAAGACCTGGCAAGTCCTTGGGCTTAAATCTCACCGGAGTCACCTAGTGCAG,17800 fluorescence intensity (a.u.)
18,TGAGCACCTCATCCACGCGTCATGCATCTGTGTCGGGGCTCGGAGTCACCTAGTGCAG,45200 fluorescence intensity (a.u.)
19,CTGCGCGTAGAAGTGACGCAAGAAGGCAGCGGGCCCACTACGGAGTCACCTAGTGCAG,3230 fluorescence intensity (a.u.)
20,GTTTTATTGTTGAATTTTATATATTGTCACGTCCCCTTTTCGGAGTCACCTAGTGCAG,4350 fluorescence intensity (a.u.)
21,CTGCTCCACGCATTCACCAACGCTCCCTGCGATGTTTTAGCGGAGTCACCTAGTGCAG,4260 fluorescence intensity (a.u.)
22,CCCCACCGACGGCGTGCAAAGCGGCCACCCAGCTCGACGCCGGAGTCACCTAGTGCAG,8120 fluorescence intensity (a.u.)

row,Sequence,binding signal
1,CAGTTCCCAGCTGGACCTCCGACCTCCTACCTCCTCACCTCGGAGTCACCTAGTGCAG,3340 fluorescence intensity (a.u.)
2,CCTCCACCCTCACCGGCGCCACGCCGACGCCTCCGCCCTCCGGAGTCACCTAGTGCAG,5600 fluorescence intensity (a.u.)
3,GGATGGACGTGTGGGGCCTCGCCGTCAGCATTTGCTCCTTCGGAGTCACCTAGTGCAG,4560 fluorescence intensity (a.u.)
4,GGTAGCTGATACAGGTATGCAGACGAAAGATCACACCTATCGGAGTCACCTAGTGCAG,32500 fluorescence intensity (a.u.)
5,TCCCGCATGTGTTGTGTGATGTGTCTCGTCTCCGCCACCACGGAGTCACCTAGTGCAG,7960 fluorescence intensity (a.u.)
6,GTAGTACCATGTATTAGATGGACTTCTCCACGTTTCTCTGCGGAGTCACCTAGTGCAG,4980 fluorescence intensity (a.u.)
7,ATGTGTAATGACATGACTAGGCATTCCCTTCAGTTAGTCTCGGAGTCACCTAGTGCAG,9940 fluorescence intensity (a.u.)
8,AATATGGATTATTACCAAGAATTTATCCGTTGTTTTGCTACGGAGTCACCTAGTGCAG,40700 fluorescence intensity (a.u.)
9,GTATTGCTGCTGTGATGGAACAAGCTCAGCAGGGTGACATCGGAGTCACCTAGTGCAG,3290 fluorescence intensity (a.u.)
10,GCCACCCTCAGCCACTGGCCATCCGTGGGCCCCACCATCCCGGAGTCACCTAGTGCAG,22500 fluorescence intensity (a.u.)
11,AACTCCGAGCGTTGCTATGGGAGTTCCGTAAAATAGTAATCGGAGTCACCTAGTGCAG,39300 fluorescence intensity (a.u.)
12,CCGCCTGACACGTGTAAGAGCAAGTTTAATAGTATAGCCCCGGAGTCACCTAGTGCAG,13800 fluorescence intensity (a.u.)
13,ATTGAAAAGTTTGGTTCAAATTAAAATTTTAGTAACAAAACGGAGTCACCTAGTGCAG,24300 fluorescence intensity (a.u.)
14,AAAGCCAAACAAGTGTCCAAACGGCTAGGAGTCAACCTCGCGGAGTCACCTAGTGCAG,41200 fluorescence intensity (a.u.)
15,TGTTTGTATAATTTTGAGTTATCAACAGTCGCGATGGAGACGGAGTCACCTAGTGCAG,24900 fluorescence intensity (a.u.)
16,GGAACTTCTGTTTAGGCATTTGCACCTGAAATATGATCTGCGGAGTCACCTAGTGCAG,3190 fluorescence intensity (a.u.)
17,TGGTTCAAAATGTAAACATTAGTTAAATGGTGATCCAAAGCGGAGTCACCTAGTGCAG,49900 fluorescence intensity (a.u.)
18,GGCCGGAGGGCGGCCTCGGTGGCGTGGAGTTGGCAGCGGGCGGAGTCACCTAGTGCAG,3770 fluorescence intensity (a.u.)
19,CAAGGGAGCTGGTAACACTCATCATTTCCGTTCTTCAAATCGGAGTCACCTAGTGCAG,3250 fluorescence intensity (a.u.)
20,GATTCTTCTATGTGGCATGAGGTAACCCTGGGTCGGCTTGCGGAGTCACCTAGTGCAG,4110 fluorescence intensity (a.u.)
21,ACAATACTACTATTTTATCATGACGATGACTGGAACTCCACGGAGTCACCTAGTGCAG,4440 fluorescence intensity (a.u.)
